From PubChem BioAssay AID588852 (The Scripps Research Institute Molecular Screening Center, 2011)
About 4,600 (1.3%) of roughly 360,000 compounds were called active. This excerpt belongs to a sample that is enriched for actives. Unmarked numbers belong to inactive results.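 Rule for the calls: active = percent inhibition above its own plate's cutoff, namely the mean of that plate's compound wells plus 3 SD; inactive = the rest.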

The compounds below were run against Muscarinic acetylcholine receptor M1 (Homo sapiens) (UniProt P11229) (assay: human M1 muscarinic receptor antagonists, primary screen, CHO-K1 cells, Fluo-8 calcium fluorescence, 1536-well (AID 588852;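 note: peak over basal fluorescence ratio during 140 s after agonist addition; 0% = ACh EC80 plus DMSO and 100% = DMSO alone without agonist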)). Details: CHO-K1 hM1, Fluo-8 calcium fluorescence, ACh EC80 antagonist; at 3 µM; active compounds read high.
Muscarinic acetylcholine receptor M1 (Homo sapiens), sequence (P11229 whole entry, looked up): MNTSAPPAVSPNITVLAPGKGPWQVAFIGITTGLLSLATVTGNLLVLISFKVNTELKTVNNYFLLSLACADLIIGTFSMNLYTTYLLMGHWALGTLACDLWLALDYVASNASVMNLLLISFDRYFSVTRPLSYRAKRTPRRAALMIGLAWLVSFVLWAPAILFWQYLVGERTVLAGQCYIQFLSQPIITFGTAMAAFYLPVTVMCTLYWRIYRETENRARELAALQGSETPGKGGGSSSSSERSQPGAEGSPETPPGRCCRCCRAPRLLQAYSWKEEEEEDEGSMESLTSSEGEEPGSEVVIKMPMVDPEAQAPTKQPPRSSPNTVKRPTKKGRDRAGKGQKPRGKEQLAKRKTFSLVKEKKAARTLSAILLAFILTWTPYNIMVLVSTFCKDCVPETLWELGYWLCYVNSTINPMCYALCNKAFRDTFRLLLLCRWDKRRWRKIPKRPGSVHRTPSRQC

Row | Compound | inhibition
1 | C[C@@H](CN1CCC[C@H]1CN1C(N)=NC[C@@H]1Cc1ccccc1)N1C[C@@H](Cc2ccccc2)N(CCCC2CCCC2)C1=N | 93.1% (active)
2 | CCCCOc1ccc(C(C)(O)CCN2CCOCC2)cc1 (configuration not stated) | -7.98%
3 | OCCC1CN(Cc2ccc3nsnc3c2)CCN1C1CCCCC1 (configuration not stated) | 31.7% (active)
4 | Cc1cc2c(cc1C)N(C(=O)CN1C(=O)c3ccccc3C1=O)C(C)(C)c1ssc(=S)c1-2 | 9.39%
5 | COc1cc(C(=O)N(C)Cc2cccc(OC)c2OC)ccc1OCC(=O)Nc1cccc(C(F)(F)F)c1 | 5.88%
6 | CN1CCN(NC(=O)c2ccc(S(=O)(=O)N3CCCCCC3)cc2)CC1 | -2.56%
7 | COc1ccccc1C(=O)NC(CCSC)C(=O)N1CCN(C(C)=O)CC1 (configuration not stated) | -18.2%
8 | CCn1c(C(C)C)n[nH]c1=S | -7.45%
9 | CCc1ccc(NC(=O)C(=O)N/N=C(\C)CC(=O)NCCOC)cc1 | -7.5%
10 | Cn1nccc1C(=O)NC1CCCc2c1cnn2-c1ccc(F)cc1F (configuration not stated) | 31.6% (active)
11 | COc1ccccc1C(=O)NCCC(=O)NCC(c1ccco1)N1CCCCC1 (configuration not stated) | -5.11%
12 | CC(C)C(c1nnnn1C(C)(C)C)N1CCN(Cc2cccnc2)CC1 (configuration not stated) | -13.5%
13 | CCOc1ccc(Nc2nc(Cc3nnc(SCC(=O)c4ccc(C)cc4)o3)cs2)cc1 | 13% (active)
14 | c1ccc2c(c1)OCC(CNc1ncnc3nc[nH]c13)O2 (configuration not stated) | 101% (active)
15 | CCCCN(C)C(=O)c1ccc2c(c1)N(CC)C(=O)c1ccccc1S2(=O)=O | 37.7% (active)
16 | COc1cccc(CNc2nc(NCc3ccccc3OC)nc3ccsc23)c1 | 24.1%
17 | CC(=O)NC(c1cccs1)c1cc(Br)c2cccnc2c1O (configuration not stated) | -13.2%
18 | O=C1C2C3C=CC(C3)C2C(=O)N1c1ncc([N+](=O)[O-])s1 (configuration not stated) | -4.85%
19 | CNS(=O)(=O)c1cnccc1N1CCN(c2cccc(C)c2)CC1 | -21.3%
20 | COc1ccc(NC(=O)c2cc(-c3cc(OC)c(OC)c(OC)c3)nc3ccccc23)c(OC)c1 | -10.6%
21 | O=C(CN1CCCCCC1)Nc1ccc(S(=O)(=O)N2CCCCC2)cc1 | 33.1% (active)
22 | O=C(Nc1cccc(Cl)c1)c1cncn1-c1ccc(F)cc1 | -4.54%
23 | CN1OC[C@@H]2CN(S(=O)(=O)c3cccc4ccccc34)[C@H](c3ccc(N4CCCCC4)cc3)C[C@@H]21 | 5.74%

Row | Compound | inhibition
24 | CCc1nc2c(OCc3ccc(F)c(F)c3)cccn2c1N(C)C(=O)c1ccco1 | -7.6%
25 | CC(=O)c1ccc(S(=O)(=O)Nc2ccc(C(=O)NCC(c3ccccc3)N(C)C)cc2)cc1 (configuration not stated) | 16.4%
26 | Cc1cc(C)cc(OCC(=O)Nc2ccc(N3CCOCC3)cc2N2CCOCC2)c1 | 0.26%
27 | C=C1C(=O)[C@]23C[C@H]1CCC2[C@@]1(C)C(C[C@@H]3O)[C@](C)(C(=O)O)CC[C@@H]1O (some centres not stated) | -14.8%
28 | COCCCNCCOCCOc1ccc(Cl)cc1Br | -3.69%
29 | CC/C(=N\NC(=S)NC(C)C)c1ccc(OC(F)F)cc1 | 8.57%
30 | Cc1ccc2cc3cc(C(=O)N4CCCCCC4)oc3nc2c1 | -17.6%
31 | COC(=O)c1ccc(NC(=O)CN(c2ccc(C)cc2)S(=O)(=O)c2c(C)n[nH]c2C)cc1 | -8.36%
32 | COc1ccccc1CN1CCN(C(c2ccccc2)c2ccccc2)CC1 | 63.6% (active)
33 | CC(=O)N(Cc1cc(=O)[nH]c2ccccc12)c1ccc(C)cc1C | -12.4%
34 | N#CC1(NC(=O)COC(=O)CSc2ccc(F)cc2)CCCCC1 | -5.4%
35 | Oc1cccc2cc(-c3ccncc3)cnc12 | -21.3%
36 | O=C(CCS(=O)(=O)c1ccccc1Cl)Nc1ccc(S(=O)(=O)Nc2ncccn2)cc1 | -5.9%
37 | CCNS(=O)(=O)c1ccc(CCC(=O)N2CCN(c3cc(Cl)ccc3C)CC2)cc1 | 13.9%
38 | CC(CCc1ccc(O)cc1)NCc1ccc(Cl)cc1Cl (configuration not stated) | 30.2% (active)
39 | Fc1ccccc1CCNc1nnnn1-c1ccccc1 | -15.4%
40 | O=S(=O)(c1cccc(Cn2nnc(-c3ccc(F)cc3)n2)c1)N1CCOCC1 | 27.1% (active)
41 | CCCOc1ccc(F)cc1-c1cc(C(=O)Nc2ccc(F)cc2)[nH]n1 | 34.5% (active)
42 | O=C(Cn1cc(C(F)(F)F)ccc1=O)Nc1ccc2c(c1)OCCO2 | -0.29%
43 | CCOC(=O)c1ccccc1NS(=O)(=O)c1c(C)nc2sccn2c1=O | 6.39%
44 | CCOP(=O)(OCC)C(Cc1ccccc1)N=C(c1ccccc1)c1ccccc1 (configuration not stated) | -5.83%
45 | CN(C)CCOC1c2ccccc2-c2ccccc21 | 12.7%
46 | COc1ccc(CC2(CO)CCN(Cc3cnn(C)c3)CC2)cc1 | 1.8%

Row | Compound | inhibition
47 | CC1CCCC(C)N1C(=O)COC(=O)COc1ccccc1C#N (configuration not stated) | -15.1%
48 | CCCCNc1c(-c2ccc(OC)c(Sc3ccc(OC)cc3)c2)nc2ccc(Cl)cn12 | 19.9%
49 | CCOc1ccc(CCNC(=O)C2=C(C)C(=O)OC23CCC(C)CC3)cc1OCC (configuration not stated) | -7.29%
50 | Cc1ccc(C(=O)OCC(=O)N2CCCCCC2)cc1S(=O)(=O)N1CCOCC1 | -0.5%
51 | COc1cccc(NC(=O)CN(C)C(=O)CSCc2nc3scc(-c4cccs4)c3c(=O)[nH]2)c1 | -1.71%
52 | Clc1ccccc1Nc1nc(NCc2cccs2)nc2ccsc12 | 7.85%
53 | CN(Cc1ccccc1)C(=O)COc1ccccc1 | 1.72%
54 | NC(c1ccccc1)c1csc(NC(=O)Nc2cccc(C(F)(F)F)c2)n1 (configuration not stated) | 6.11%
55 | Cc1ccccc1NC(=S)NC(=O)Cc1ccc(Cl)cc1 | 14.3%
56 | CN(CC#CCC(c1ccccc1)c1ccccc1)C(C)(C)C | 94.5% (active)
57 | O=C(NCC(O)c1nc2ccccc2[nH]1)c1ccc(Br)cc1 (configuration not stated) | -13.3%
58 | OC(c1ccccc1)C(CN1CCOCC1)c1ccccc1 (configuration not stated) | -25.3%
59 | COc1ccccc1-n1c(SCC(=O)Nc2cccc(C(=O)O)c2)nnc1-c1ccccc1O | -23.3%
60 | Cc1ccc(NC(=O)C(C)c2cccc(C(=O)c3ccccc3)c2)cc1 (configuration not stated) | 28.2% (active)
61 | Cn1ccnc1SCC(=O)Nc1ccc2c(c1)OCCO2 | -13.9%
62 | COC(=O)C1(S(=O)(=O)C2(C(=O)OC)CCCC2)CCCC1 | -1.25%
63 | O=C(N/N=C/c1ccc(OCC2COCCO2)cc1)c1ccc(Br)cc1 (configuration not stated) | -0.51%
64 | CN(C)CCOc1cccc(Br)c1 | 17.3%
65 | COc1cc(C(=S)NC2CCCCC2)ccc1O | 99.6% (active)
66 | CCSC1=NCCN1S(=O)(=O)c1ccc(F)cc1 | 7.85%
67 | Cn1c(CCN2CCN(c3ccccn3)CC2)nc2cc(NS(=O)(=O)c3ccc(F)cc3)ccc21 | 69.9% (active)
68 | O=C(CN1CCCCC1)N1c2ccccc2Sc2ccc(C(F)(F)F)cc21 | 96.8% (active)
69 | CCc1ccccc1OCC(=O)Nc1ccc(C)c(S(=O)(=O)N2CCCCCC2)c1 | 6.49%

Row | Compound | inhibition
70 | COc1ccc(NC(=O)C2(C)Cc3c(-c4cccc(NC(C)=O)c4)ccnc3O2)cc1 (configuration not stated) | -7.09%
71 | Cc1ccc(S(=O)(=O)NCC(=O)N(CC(=O)NCC2CCCO2)c2cccc(F)c2)cc1 (configuration not stated) | -7.09%
72 | Cc1cccc(NS(=O)(=O)c2ccc([N+](=O)[O-])cc2)n1 | -16.4%
73 | COC(=O)CCSc1nccn1Cc1ccccc1 | -11.6%
74 | O=C(Nc1cc(Br)ccc1F)c1nc[nH]c1C(=O)NCc1ccccc1 | -2.93%
75 | Cn1cc(CN2CCCCC2c2ccccn2)c(-c2ccc3c(c2)OCCO3)n1 (configuration not stated) | -3.05%
76 | CCN1C(=O)[C@H]2[C@@H](c3ccccc3)N[C@]3(CCCN(Cc4ccc(C)cc4)C3=O)[C@H]2C1=O | -5.93%
77 | COc1cc(CN2CCN(Cc3ccc(C)cc3)CC2)c([N+](=O)[O-])cc1OC | -6.59%
78 | Cc1cc(C)n2nc(C(=O)OCC(=O)N(CCC#N)c3ccc(F)cc3)nc2n1 | -14.2%
79 | CCn1ccnc1CNC(=O)CC1C(=O)NCCN1CCCc1ccccc1 (configuration not stated) | -10.2%
80 | C=CCC1(CC=C)CCCN1C(=O)c1cc(COc2ccc(-n3cncn3)cc2)on1 | 38.7% (active)
81 | Cc1ccc(CN(C)C[C@@H]2OCc3cnnn3CCCC(=O)N([C@@H](C)CO)C[C@H]2C)cc1 | -6.67%
82 | Cc1ccc(Cc2c(-c3ccco3)nc3ccc(Cl)cn23)cc1 | -22.8%
83 | CC(=O)Nc1ccc(OC(=O)COc2ccc(Br)cc2)cc1 | 1.05%
84 | COc1ccc(-c2nc3ccc(Br)cn3c2Cc2ccc(C)cc2)cc1OC | -18.2%
85 | CC1(Cc2cccc(C#N)c2)C(=O)Nc2ccc(-c3cccc(C(F)(F)F)c3)cc21 (configuration not stated) | -21.5%
86 | CC(=O)N1c2ccc(S(=O)(=O)N3CCC(C(=O)N4CCN(c5ccccc5)CC4)CC3)cc2CC1C (configuration not stated) | 10.8%
87 | CN1CCN(C(=O)N2c3ccccc3CCc3ccccc32)CC1 | 96.2% (active)
88 | Cn1cncc1COC(=O)c1ccc(Cl)cc1 | 88.4% (active)
89 | COc1cc(OC)c(C2=NOC(C(=O)Nc3c(C)n(C)n(-c4ccccc4)c3=O)C2)cc1Cl (configuration not stated) | -4.11%
90 | COc1ccccc1C(=O)Nc1ccnn1C1CCN(Cc2cnn(C)c2)CC1 | -12.3%
91 | COCc1cc(=O)[nH]c(-c2ccc(C(F)(F)F)cc2)n1 | -16.9%
92 | O=C(NC1CCCCC1)c1ccc2c(=O)n(CC3CCCO3)c(=O)[nH]c2c1 (configuration not stated) | -13.8%
